The source of these data is PubChem BioAssay (NCI).

The panel holds about 83,000 compounds, 20% with a hit somewhere; the sample as a whole holds those more often.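 Single-concentration screen, 48 h exposure, 96-well plates. Endpoint: percent growth. Below 10 = active.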 Values without a mark were called inactive. Calls of active or inactive are those of the source.

Test in all cases: NCI-60 one-dose screen, 48 h (100 = growth as untreated, 0 = no growth, -100 = all killed)
Settings in all cases: 10 µM unless noted

Experiment [1] deals with NCI-H23 lung.
For experiment [2], the system named is NCI-H226 lung.
In experiment [3] the test system is NCI-H322M lung.
Experiment [4] has as its system HOP-62 NSCLC.
Experiment [5] has as its system NCI-H460 lung.
Experiment [6] concerns HOP-92 NSCLC.
Experiment [7] has as its system NCI-H522 lung.
In experiment [8] the test system is A549/ATCC NSCLC.
In experiment [9] the test system is 786-0 renal.
Experiment [10] concerns COLO 205 colon.
For experiment [11], the system named is DU-145 prostate.
The test system of experiment [12] is K-562 leukemia.
For experiment [13], the system named is MALME-3M melanoma.
Experiment [14] concerns MDA-MB-231 breast.
Experiment [15] relates to RXF 393 renal.
Experiment [16] deals with SF-268 CNS.
The subject of experiment [17] is SF-295 CNS.
Experiment [18] has as its system SF-539 CNS.
Experiment [19] concerns UACC-257 melanoma.
Experiment [20] has as its system M14 melanoma.

As to `CN(C)CCSC1=Nc2ccc(Cl)cc2C(c2ccccc2Cl)N(C)C1` (stereo not drawn), the growth is 90% in [1]; 52.4% in [2]; 58.7% in experiment [3]; 55.9% in experiment [4]; 78.7% in experiment [5]; 51.4% in [6]. Also, the growth in experiment [7] is 71.8%; in experiment [8] it was 78%; in [9], 65.2%; in [10], 70.4%; in [11], 94.2%; in experiment [12], 47.9%. The growth was 58.8% in experiment [13]; 51.1% in [14]; 104% in [15]; 86.3% in experiment [16]; 59.7% in experiment [17]; 58% in experiment [18]. Moreover, the growth in experiment [19] is 72.3%; in experiment [20] it was 60.3%.

For `Oc1c(Cl)cc(Cl)cc1C=NCC1CCC(CN=Cc2cc(Cl)cc(Cl)c2O)CC1` (stereo not drawn), the growth was 102% in [1]; 97% in experiment [2]; 75.5% in experiment [3]; 95.1% in experiment [4]; 108% in experiment [5]; 76.6% in experiment [6]. Further, the growth in experiment [7] is 91.6%; in experiment [8] it was 106%; in experiment [9] it was 96.7%; in experiment [10], 112%; in experiment [11], 104%; in [12] it was 66.8%. The growth in experiment [13] was 89.6%; in [15], 90.9%; in [16] it was 70.9%; in [17], 98%; in experiment [18] it was 89.3%; in experiment [19], 111%. Besides, the growth in experiment [20] was 90.4%.

Take `N=C(N)Sc1cccc[n+]1[O-]`: the growth was 55.6% in experiment [1]; 78.7% in [2]; 68.9% in experiment [3]; 79% in experiment [4]; 21.8% in experiment [5]; 104% in experiment [6]. The growth in experiment [7] was 37%; in [8] it was 54.5%; in experiment [9] it was 76.7%; in [10], 39.8%; in experiment [11] it was 35.5%; in experiment [12], 33.2%. The growth was 22.2% in [13]; 59.6% in experiment [14]; 22.2% in [15]; 62.6% in [16]; 68.7% in experiment [17]; 58% in experiment [19]. In experiment [20], the growth was 18.4%.

Consider `COC(=O)c1ccc(=O)c2nc3/c(=C/O)c(O)cc(=O)c3[nH]c12`, for which the growth in experiment [1] is 15.1%; in experiment [2] it was 34.9%; in [3] it was 29.1%; in experiment [4] it was -9.51% (active); in experiment [5], 19.9%; in experiment [6] it was -1.12% (active). Further, the growth in experiment [7] was 6.78% (active); in [8], 27.7%; in [9], 11.8%; in experiment [10] it was 51%; in [11], 29.5%; in [12], 7.14% (active). Further, the growth was 1.52% (active) in experiment [13]; 45.3% in experiment [14]; 14.5% in experiment [16]; 6.32% (active) in experiment [17]; 12.6% in experiment [18]; 5.98% (active) in experiment [19]. In addition, the growth in [20] was 26.8%.

As for `NC(=S)N/N=C\c1nccc2c(N)cccc12`, the growth in [1] was 15.6%; in experiment [2], -5.48% (active); in experiment [3] it was 4.54% (active); in experiment [4], -7.04% (active); in experiment [5], 3.27% (active); in [6] it was 19.8%. Also, the growth in experiment [7] is 6.31% (active); in experiment [8] it was 12.4%; in experiment [9] it was 14.2%; in experiment [10], 16.2%; in experiment [11], 11%; in experiment [12] it was 14.2%. In addition, the growth in experiment [13] is 3.21% (active); in experiment [14] it was 49%; in experiment [15], 35.8%; in experiment [16], 8.21% (active); in experiment [17] it was -15.5% (active); in experiment [19] it was 7.45% (active). Further, the growth in experiment [20] is -34.8% (active).

On to `CN(Cc1ccccc1)c1ccc(SC#N)cc1`, for which the growth was 89.8% in [1]; 111% in [2]; 94.7% in experiment [3]; 108% in [4]; 86.6% in experiment [5]; 59.7% in [6]. In addition, the growth was 45.5% in experiment [7]; 92% in [8]; 79.4% in experiment [9]; 66.4% in experiment [10]; 103% in [11]; 31.8% in experiment [12]. Moreover, the growth in experiment [13] was 82.4%; in [15] it was 68.3%; in experiment [16] it was 85%; in experiment [17], 95.4%; in experiment [18], 87.7%; in experiment [19], 102%. Besides, in experiment [20], the growth is 84%.

`C/C(=N\NC(=S)N1CC2CCC(CC2)C1)c1ccccn1`: the growth in experiment [1] was 30.4%; in experiment [2], 11.7%; in experiment [3] it was 4.2% (active); in [4], 24%; in experiment [5], -3.66% (active); in experiment [6], 34.1%. Besides, the growth in experiment [7] is 16.8%; in [8] it was 5.42% (active); in [9] it was 3.86% (active); in experiment [10], 4.4% (active); in experiment [11], 19.4%; in experiment [12], 3.3% (active). Moreover, the growth in experiment [13] was -1.66% (active); in experiment [14] it was 15.7%; in experiment [15], -7.47% (active); in [16], 15.5%; in experiment [18], 3.7% (active); in experiment [19] it was 5.97% (active). For the same compound, the growth in experiment [20] was -32.4% (active).

With `Nc1ccc(-c2ccc(N)c(S(=O)(=O)O)c2)cc1S(=O)(=O)O`, the growth in [1] was 112%; in experiment [2], 119%; in [3] it was 116%; in [4], 101%; in experiment [5], 117%; in experiment [6], 74.4%. In addition, the growth in experiment [7] is 125%; in [8], 117%; in experiment [9], 106%; in [10] it was 114%; in experiment [11] it was 109%; in experiment [12], 118%. Also, the growth in [13] was 107%; in experiment [14] it was 110%; in experiment [16], 103%; in [17], 115%; in experiment [18], 106%; in experiment [19], 134%. The growth in experiment [20] is 104%.
